# In the library only some 4.8% were active in any assay of this set; here they are far more common.
# hgDAF12 agonist = H. glycines DAF-12 receptor agonists, primary screen, cell-based, luminescence, HEK293, GAL4 fusion, UAS-luciferase. Nuclear hormone receptor DAF-12 (Heterodera glycines), GAL4 fusion. HEK293 GAL4-hgDAF12 UAS-luciferase reporter, agonist luminescence; normalized to butyrate control. activation, % at 6.8 µM. 1.8% of 370,000 active;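 active = activation above a cutoff set at the mean of all screened compounds plus 3 SD, cut at about 10% in these data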;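 also: 0% = DMSO wells and 100% = sodium butyrate wells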
# ssDAF12 agonist = S. stercoralis DAF-12 nuclear receptor activators, primary screen, cell-based, luminescence, HEK293, GRIP1 co-expression, lit1-tk-luc; Nuclear hormone receptor DAF-12 (Strongyloides stercoralis); HEK293 ssDAF-12/GRIP1 lit1-tk-luc reporter; % of 3 µM dafachronic acid response; activation, % at 6.8 µM; 1% of 370,000 active;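 active = activation above the mean over all tested compounds plus 3 SD, cut at about 0.9% in these data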;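 also: 0% = DMSO-only wells and 100% = 3 µM delta7-dafachronic acid wells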
# DAX1 inh-1 = DAX1 (NR0B1) inhibitors on StAR promoter, primary screen, cell-based, luminescence, SF-1 (NR5A1), full-length DAX-1; HEK293T StAR-luciferase reporter, SF-1/DAX-1 repression relief; inhibition, % at 6.8 µM; 1.1% of 370,000 active;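 active = inhibition above the mean over all tested compounds plus 3 SD, cut at about 3.6% in these data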;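 also: 0% = DAX-1 cells with DMSO and 100% = cells lacking DAX-1 with DMSO; higher inhibition means more luminescence from relief of DAX-1 repression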
# hcDAF-12 act = H. contortus DAF-12 nuclear receptor activators, primary screen, cell-based, luminescence, HEK293, lit1-tk-luc reporter | HEK293 hcDAF-12 lit1-tk-luc reporter; 0% DMSO, 100% Δ7-dafachronic acid | activation, % at 6.8 µM | 1.4% of 370,000 active | AID 652067, 2013;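 active = activation above the mean of all tested compounds plus 3 SD, cut at about 5.5% in these data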;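 also: 100% = response to 3 µM Δ7-dafachronic acid high control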
# DAX1 inh-2 = DAX1 (NR0B1) inhibitors, primary screen, cell-based, HEK293, Gal4-DAX1, luciferase luminescence; HEK293 Gal4-DAX1 luciferase reporter; inhibition, % at 6.75 µM; 0.99% of 340,000 active;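 active = inhibition above the mean over all tested compounds plus 3 SD, cut at about 4.2% in these data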;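 also: 0% = DAX1-transfected cells with DMSO and 100% = empty-vector control cells with DMSO; inhibition shows as a rise in luminescence from relieved DAX1 repression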
# Target sequence (P51843 207-470 limits assumed): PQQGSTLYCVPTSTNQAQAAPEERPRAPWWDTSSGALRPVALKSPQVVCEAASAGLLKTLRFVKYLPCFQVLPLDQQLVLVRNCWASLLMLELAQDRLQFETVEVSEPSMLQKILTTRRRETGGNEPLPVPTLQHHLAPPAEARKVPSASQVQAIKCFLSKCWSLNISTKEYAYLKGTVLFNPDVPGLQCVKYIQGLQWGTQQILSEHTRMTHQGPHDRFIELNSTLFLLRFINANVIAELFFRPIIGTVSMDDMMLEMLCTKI
# SMARCA2 activ = SMARCA2 (BRM) function activators, primary screen, cell-based, luminescence, high throughput; activation, % at 9.1 µM; MG213 cells, MMTV-luciferase reporter, dexamethasone, overnight; 1% of 370,000 active; in the data active = activation above about 7.8%;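 also: 0% = vehicle wells and 100% = reference activator wells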
# * hit, by the source's call; nt = no result given.
SMILES,hgDAF12 agonist,ssDAF12 agonist,DAX1 inh-1,hcDAF-12 act,DAX1 inh-2,SMARCA2 activ
O=C(Nc1ccc(CN2CCOCC2)cc1)c1ccc(Cl)cc1,2,-2,-1,-2,0,1
COc1cccc(C(=O)NOCc2ccccc2)c1OC,10,1,4.4*,3,1,1
CCCCNC(=O)C[C@H]1C[C@@]2(C(=O)OC)C(=C[C@H](C3CCCC3)O[C@@H]2C)N(Cc2ccccc2)C1=O,-2,-2,1,-1,nt,3
O=[N+]([O-])c1cccc(/C=N/n2cnnc2)c1,-2,0,1,1,6.3*,-4
N#CCCC1(CCC#N)c2ccccc2C(=O)c2ccccc21,1,0,0,3,nt,-1
Cc1ccc(CCC(=O)Nc2ccc([N+](=O)[O-])cc2)o1,2,-2,0,-1,0,-2
Cc1cccc(Cn2cc(COC(=O)N3CCOCC3)nn2)c1,-3,-1,1,-1,nt,-2
O=C(COC(=O)Cn1cnc2ccccc21)Nc1ccc(F)c(F)c1,6,-1,-1,0,1,0
Cc1ccc(N(CC(=O)NCCc2ccccc2)C(=O)c2csnn2)cc1,4,-1,0,0,-1,-2
Cc1cccc(C(=O)OCC(=O)c2ccc3c(c2)OCO3)c1O,9,0,3.9*,3,2,5
O=C(/C=C1\OCc2ccccc21)OCc1ccccc1,12*,0,2,5,nt,0
CCOC(=O)c1nnsc1-c1ccc(-c2snnc2C(=O)OCC)cc1,1,-1,0,1,4,-3
COc1ccccc1N1CCN(Cc2c[nH]c3ccccc23)CC1,1,0,-1,2,nt,-4
CC1CCCN(S(=O)(=O)c2ccc(C(=O)Nc3ccccc3-c3nc4ccccc4[nH]3)cc2)C1 (stereo not drawn),1,-2,0,1,-1,0
CCN(C(=O)Cc1c(C(=O)O)[nH]c2ccccc12)c1cc(OC)ccc1OC,1,-1,0,3,4.8*,-4
O=C(O)CSc1c2c(nc3cc(C(=O)Nc4cccc(C(F)(F)F)c4)ccc13)CCC2,1,-2,3,0,0,-4
COc1cc(/C=N/n2cnnc2)ccc1OCC(=O)N1CCOCC1,-3,-1,0,0,4.9*,0
COCCCNC(=O)c1ccc(CN2CCc3ccccc3C2)cc1,1,-1,0,-2,21*,-2
COc1ccc(NC(=O)COCC(=O)Nc2ccc(C)cc2)cc1,-1,-1,0,0,5.6*,-3
COc1ccccc1C=NN=C(N)C(N)=NN=Cc1ccccc1OC,2,0,-1,0,-1,-2
CCN(c1cccc(C)c1)S(=O)(=O)c1cc2c3c(c1)CCN3C(=O)CC2,-4,-1,0,0,-1,-4
CNC(=S)N(CCc1ccc(OC)c(OC)c1)C1CC(=O)N(c2ccccc2)C1=O (stereo not drawn),nt,nt,nt,nt,5.0*,nt
CC(=O)Nc1cccc(OCCCOc2cccc([N+](=O)[O-])c2)c1,-1,-1,-1,-2,1,-3
CC(CNC(=O)COC(=O)c1cccs1)c1ccccc1 (stereo not drawn),1,-1,-2,0,1,1
O=C(Nc1ccc(Cl)cc1)C1C2CCCCC21 (stereo not drawn),12*,1.2*,1,3,1,2
SMILES,hgDAF12 agonist,ssDAF12 agonist,DAX1 inh-1,hcDAF-12 act,DAX1 inh-2,SMARCA2 activ
Nn1c(SCc2ccccc2)nc2c(cnn2-c2ccccc2)c1=O,2,-1,1,2,0,0
Cc1cccnc1NC(=O)C1COc2ccccc2O1 (stereo not drawn),3,1.4*,1,1,-1,-3
COc1cc(/C=N/Nc2cccc3cccnc23)cc(OC)c1O,13*,-1,0,0,-1,0
CSc1nnc(SCC2=NNC(=O)SC2)s1,1,0.9*,0,-1,0,-2
CCCn1nnc(NC(=O)c2ccc3ccccc3c2)n1,11*,-1,1,2,3,4
CCCCOc1ccc(C(=O)Nc2ccc3c(c2)OCO3)cc1,1,-1,1,2,2,7
CN1CCN(c2ncnc3c2ncn3[C@H]2CN(Cc3ccncc3)C[C@@H](CO)O2)CC1,0,0,0,-1,nt,-3
CC(C)CN(C(=O)CSc1nnc(-c2cccs2)n1C1CC1)C1CCS(=O)(=O)C1 (stereo not drawn),-3,-1,0,0,0,0
Cc1ccc(NC(=O)CCSc2ccccn2)cc1,11*,0,4.4*,2,4.2*,0
CCC(=O)N1CCCN(S(=O)(=O)c2ccc(C)cc2)C1c1ccc(OC)cc1 (stereo not drawn),-3,-1,0,-3,0,-4
CC1CNC(=S)N(c2ccc(F)cc2)C1=O (stereo not drawn),2,-1,0,2,0,-4
CCc1cc2c(=O)c(-c3nc4ccccc4[nH]3)coc2c(CN2CCCCC2C)c1O (stereo not drawn),0,-2,-1,-1,4.6*,0
CCOC(=O)c1c(N/N=C/c2cccnc2)n[nH]c1C,3,-1,0,0,5.3*,-2
Cc1cccc(NC(=O)C(C)SCc2nc3sc4c(c3c(=O)[nH]2)CCCC4)n1 (stereo not drawn),2,1.3*,-2,2,-1,0
Cc1[nH]c2ccccc2c1/C=N/NC(=O)c1ccccc1,6,-1,0,0,4.5*,-2
O=C(NC(Cc1c[nH]c2ccccc12)C(=O)O)c1ccccc1 (stereo not drawn),1,1.2*,1,3,1,4
COc1ccc2nc(NC(=S)NC(=O)c3ccco3)sc2c1,11*,0,1,3,1,3
O=C(N/N=C/c1ccccn1)c1ccccc1,8,-1,2,4,-1,4
